Hit rate of the full screen: of about 48,000 compounds, about 13,000 (27%) showed an effect of 50% or more. The list shows a part of the results.
Tested on: Wolbachia pipientis
Assay: Anti-Wolbachia Cell-Based Screen
Format: functional
Design: scale not given: in the data most compounds retested in dose-response had high values
Details: 5 µM

Row | SMILES | Percent Effect [%]
1 | Cc1cc(NC(=O)CCN2CCCC2Cn2cccn2)no1 (configuration not stated) | 85.34
2 | COC(=O)c1cccc(S(=O)(=O)N2CSCC2C(=O)N(C)C2CC2)c1 (configuration not stated) | -20.06
3 | COCCn1cc2c(n1)C(CNCc1ccsc1)OCC2.O=C(O)C(F)(F)F (configuration not stated) | 95.33
4 | CN1C(=O)CC(C(=O)O)C12CCN(Cc1ccc(F)cc1Cl)CC2 (configuration not stated) | 0.7528
5 | CN(CC(=O)N1CCN(c2ncccn2)CC1)c1ccc(Cl)cn1 | -31.13
6 | Cc1nn(CCC#N)c(C)c1[C@@H]1C=C[C@@H](NCc2ccc(F)cc2)C1 | -3.605
7 | CC(C)N(C)S(=O)(=O)N(Cc1cccs1)CC1CCCO1 (configuration not stated) | 1.212
8 | CCOc1cc(C(=O)N2CCCC(n3nc(C)nc3C)C2)ccn1 (configuration not stated) | 108.5
9 | Cc1cccc(OC2CCN(C(=O)Cn3ccc4ccccc43)CC2)n1 | 1.872
10 | COC1COC2(CCN(S(=O)(=O)c3ccc(F)cc3)CC2)C1 (configuration not stated) | -4.083
11 | Cc1cccc(C(C(=O)NCCCc2ccccn2)N(C)C)c1 (configuration not stated) | 0.3434
12 | Cc1csc(N2CCCN(C(=O)c3cccs3)CC2)n1 | 5.258
13 | Fc1cccc(N2CCOC3(CCCN(c4nncs4)C3)C2)c1 (configuration not stated) | -6.078
14 | CC(C)(C(=O)NCCCc1nc2ccccc2[nH]1)n1cc(Cl)cn1 | -7.293
15 | CC(NCc1ccc(C(N)=O)cc1)c1ccc(Cl)c(Cl)c1.Cl (configuration not stated) | -6.625
16 | O=C(N[C@@H]1CN(c2ncccn2)[C@@H]2CCCO[C@@H]21)c1cscn1 | -1.481
17 | COc1ccc(CNC(C)c2cn[nH]c2C)cc1 (configuration not stated) | 2.524
18 | COc1ccc(C(C(=O)O)N2CCC(O)(c3cccnc3)CC2)cc1Cl (configuration not stated) | 2.828
19 | CCN1CC[C@@]2(C(=O)N(C)C)CCN(C(=O)NC(C)C)CC[C@@H]12 | -5.445
20 | CCOc1ccc(N(C)Cc2nnc(C3CC3)o2)cc1 | -1.111
21 | CC(C)(C)C(C#N)NC(=O)c1ccc(Oc2cccnc2)cc1 (configuration not stated) | 2.212
22 | CSCCc1nc(C(C)C)nn1-c1ccncc1C | -5.681
23 | Cc1cnc2c(S(=O)(=O)NCC3CCN(C4CC4)C3)cccc2c1 (configuration not stated) | -24.19
24 | O=C(Nc1ccccc1)N1C[C@H]2C[C@H](C(=O)N3CCOCC3)[C@@H](C1)O2 | 114.8
25 | Cc1cnc(-c2cccc(-c3ccn(CCCO)n3)c2)nc1N(C)C | 89.78
26 | COCCOCC(=O)Nc1ccccc1F | 116.5

Row | SMILES | Percent Effect [%]
27 | CCc1n[nH]c(C2CN(Cc3csc(COC)n3)CCO2)n1 (configuration not stated) | 0.7556
28 | COc1nn(C)cc1C(=O)N1CCC(c2nnc(C3CC3)o2)CC1 | 8.567
29 | Cn1cc(C(=O)Nc2ccc(CN3CCOCC3)cn2)cn1 | -16.87
30 | C1CC(c2noc(C3CC3)n2)CN(CCOCC2CC2)C1 (configuration not stated) | 14.88
31 | CS(=O)(=O)c1nccn1CCOc1ccccc1F | 21.64
32 | Fc1ccc(-c2noc(CN3CCC(c4cc[nH]n4)CC3)n2)cc1 | -73.45
33 | CCOc1ccc(CN(C)C2CCN(c3cc(C)nn3C)C2=O)cc1 (configuration not stated) | -7.061
34 | CCN1C[C@@H]2CN(C(=O)c3ccsc3)C[C@@H]2C1=O | -7.34
35 | NC(=O)Nc1cc(Br)cnc1OCC(F)(F)F | 3.483
36 | CCNc1ccnc(N2Cc3cnc(CC(C)C)nc3C2)n1 | 8.628
37 | CC(=O)NCC(=O)N1CCN(CCN(C)C)c2ncccc2C1.O=C(O)C(F)(F)F.O=C(O)C(F)(F)F | -13.2
38 | COC1CN(C(=O)CC(C)(C)C)CCC(=O)N(C)c2ccccc21 (configuration not stated) | 105.9
39 | O=C1CC[C@H](C(=O)N(CCc2ccccc2)C2CCOC2)N1 (some centres not stated) | -17.91
40 | CC(=O)N1CCCC(c2nccnc2Nc2nc(C)cc(C)n2)C1 (configuration not stated) | 92.16
41 | CCN1CCC2(CC1)CN(C(C)=O)c1ccc(C)cc12 | -4.945
42 | CC(=O)N1CCC(c2cccc(Oc3ccccc3)n2)CC1 | 144.2
43 | COCCC1(C(=O)O)CCCN(Cc2cc3c(cc2Cl)OCO3)C1 (configuration not stated) | 4.782
44 | Cc1ccc(OCCN(C)Cc2ccc(S(=O)(=O)N(C)C)o2)cc1 | 101.9
45 | CC(C)CN1C[C@@H]2OCC(=O)N(c3ccccc3)[C@@H]2C1 | -2.791
46 | Cc1cccc2[nH]c(-c3cn(C4CCNCC4)nn3)nc12 | -0.8234
47 | c1cnn(CCC2CCCCN2Cc2cnc(C3CCCCC3)nc2)c1 (configuration not stated) | -23.18
48 | CCn1cnc(NC(=O)N2CCC(c3ccc(F)cc3)C2)n1 (configuration not stated) | -5.373
49 | CN(CC(=O)NCc1cc2ccccc2o1)S(C)(=O)=O | 6.61
50 | CC(C#N)CSc1ccccc1NCC(=O)NC(=O)NC(C)(C)C (configuration not stated) | -19.45
51 | CCCS(=O)(=O)NCc1ncc(C)c(OC)c1C | 21.89
52 | Cc1cc(CN(C)C(=O)NCc2ccnc(N(C)C)c2)no1 | -11.21

Row | SMILES | Percent Effect [%]
53 | COc1cccc(C(=O)N2CCCC(C(=O)CCc3ccccc3)C2)c1 (configuration not stated) | -1.62
54 | Cc1c(-c2cc(-c3cnn(C)c3C)n(CC(=O)NC3CC3)n2)cnn1C | 78.99
55 | COCCN1CCCC1c1ccnc(-c2ccccc2)n1 (configuration not stated) | 120.2
56 | CC(NC(=O)NCc1cccnc1N(C)C)c1ccc(F)cc1 (configuration not stated) | 97.94
57 | COc1cc2c(nn1)CCN(Cc1ncc(C(C)(C)C)o1)C2 | 5.733
58 | Cc1ccc(CN2CCC(O)(Cn3ccc4ncccc43)CC2)o1.Cl | 100
59 | Cc1oc(-c2ccco2)nc1CC(=O)NCC(C)(C)N(C)C | -56.87
60 | Cn1cc(N2CCCC(Oc3ccc(F)cc3Cl)C2=O)cn1 (configuration not stated) | 5.607
61 | CC(C)[C@H]1COC(=O)N1Cc1nccn1C1CC1 | 4.052
62 | Cc1cccc(C(=O)N2CCCCC2c2nc(C)cs2)n1 (configuration not stated) | 80.1
63 | Cc1cc(C)c2c(c1)C(NC(=O)CSc1nnc[nH]1)CCO2 (configuration not stated) | 8.701
64 | COc1cc(N2CCCC(c3ncc[nH]3)C2)ncn1 (configuration not stated) | -14.93
65 | COc1cccc(CC(=O)N2CCN(C)c3ncccc3C2)c1.O=C(O)C(F)(F)F | -8.872
66 | Cc1cccc(CN2CCc3c(nc(N4CCC(C)CC4)[nH]c3=O)C2)n1 | -8.966
67 | O=C(CN1CCCC1c1nc(Cc2ccc(F)cc2)no1)NC1CC1 (configuration not stated) | 6.491
68 | CN(Cc1ccccc1)C(=O)CCN1C[C@H](C2CC2)[C@@H](N(C)C)C1 | 117.2
69 | COc1cc(C(=O)N2CCCC(n3cncn3)C2)ccc1C (configuration not stated) | 123.7
70 | COCCN1CC2(CCCN(c3ncnc4[nH]cnc34)C2)CCC1=O (configuration not stated) | 2.898
71 | Cc1cccc2[nH]c(C3CCN(C(=O)c4cccnn4)CC3)nc12 | 19.31
72 | Cc1cnc(N2C[C@@H]3CN(Cc4ccco4)CCC[C@]3(C(=O)O)C2)nc1.O=C(O)C(F)(F)F | 5.679
73 | Cc1nc(CN2C[C@@H]3CN(C(=O)NC(C)C)C[C@@H]3C2=O)cs1.O=C(O)C(F)(F)F | 4.242
74 | Cn1cc(C2(C)CN(Cc3ccc(N4CCCC4)nc3)CCO2)cn1 (configuration not stated) | -5.624
75 | COc1cncc(N2CCN(Cc3ccco3)CC2)n1 | -6.733
76 | O=C(O)C(F)(F)F.O=C([C@@H]1CC[C@@H]2[C@@H](CCN2Cc2cccs2)O1)N1CCCCO1 | -2.602
77 | Cc1ccc(C)c(C(C(=O)O)N2CCCN(Cc3ccccn3)CC2)c1 (configuration not stated) | 19.25
78 | Cn1cccc1CNCC1CCCn2cc(C(C)(C)C)nc21 (configuration not stated) | 4.297

Row | SMILES | Percent Effect [%]
79 | CC(=O)NC[C@]1(O)CCN(C(=O)c2ccc3c(c2)OCO3)C[C@H]1O | 124.1
80 | CC(O)CNc1c(NCc2ccco2)c(=O)c1=O (configuration not stated) | 135.5
81 | CC1CN(c2ncccc2C(=O)Nc2cccc3c2CCCC3)CCN1 (configuration not stated) | 121.2
82 | CC(C)C1COC2(CCN(Cc3ccco3)CC2)C1.O=C(O)C(F)(F)F (configuration not stated) | 8.563
83 | Cc1nc(N)sc1C(=O)N1CCC(C(O)Cc2ccccc2)CC1 (configuration not stated) | 104.4
84 | Cc1ccccc1OC1CCN(CC(=O)Nc2cn(C)nc2C)CC1 | 143.3
85 | COCCN(C)C(=O)Nc1ccn(-c2cccc(C(F)(F)F)c2)n1 | -15.63
86 | Oc1ccc(N2CCN(Cc3cc4c(cc3Br)OCCO4)CC2)cc1 | -10.73
87 | CC(C)(NCc1cccc(O)c1)c1ccc2c(c1)OCO2 | 4.523
88 | O=C(C1CN(CC2CCOCC2)CC12CCOCC2)N1CCCC1.O=C(O)C(F)(F)F (configuration not stated) | 0.226
89 | Cc1ccc(CCCC(=O)N(C)CCN2CCOCC2)cc1 | -4.729
90 | COCC(=O)N1CC(C(=O)NCC2CC2)C2(CCOCC2)C1 (configuration not stated) | 104.6
91 | O=C(NC1CCCCC1)N1CCCC1c1nnc2n1CCNC2 (configuration not stated) | 105.9
92 | O=C(N1CCCCC1)N1CCN(c2ccc(Cl)nn2)C(=O)C1 | 123
93 | CC(C)c1nc(C2CCCN2C(=O)c2ccc3nncn3c2)no1 (configuration not stated) | -6.434
94 | COCC1CN(CC2CCOCC2)Cc2cn(CC3CCCC3)nc21 (configuration not stated) | -7.587
95 | CC(C)n1c(C(=O)N2CCCC2)nc2c1CCN(c1ncccn1)C2 | -6.562
96 | CN(C)C(=O)c1cncnc1-c1ccc(CNC(=O)C2CC2)cc1 | 73.6
97 | Cc1nc(C)n(CC2CN(Cc3nccs3)Cc3nccn3C2)n1.O=C(O)C(F)(F)F (configuration not stated) | -6.636
98 | CCS(=O)(=O)N1CCC(c2nnc(Cn3cccn3)n2C2CC2)CC1 | -1.644
99 | Cc1cccc(-c2cccc(CC3(C(=O)O)CCOCC3)c2)c1 | 103
100 | CN1CC(c2ccccc2)CC12CCN(C(=O)c1ccc(Cl)cn1)CC2 (configuration not stated) | -6.025
101 | CNC(=O)COC(=O)c1ccoc1CN1c2ccccc2CC1C (configuration not stated) | -15.23
102 | CN(C)c1ncccc1CNC(=O)NCc1cccs1 | 101

— ChEMBL document CHEMBL3988442, “University of Dundee, Small-Polar-MMV Screening Library” (2021)
